Screens: PubChem, National Center for Advancing Translational Sciences (NCATS)
D3 ag – agonists of human D3 dopamine receptor | P35462 | D3R DiscoveRx beta-arrestin cells, luminescence, 90 min | max activation, % | actives 0.58% (n = 410,000); in the data active = max activation above about 30%; also: 0% is about no effect
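Agonist-mode cell screen: cells plated at 1500/well and incubated overnight at 37 °C, then exposed to library compounds for 90 min at 37 °C. Detection reagent was added for 30–60 min at room temperature, and luminescence was read.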
BRCA1 expr up – activators of BRCA1 expression. MCF7-BRCA1-FFLuc reporter, luminescence, 48 h; response scale: scaled: vehicle 0%, 10 µM genistein 100%. Potency, µM (top dose mostly 46.1 µM), for inactives: at the top dose activation, most hits filed as activators. actives 1.1% (n = 380,000). AID 624202; also: potency is read from the fitted curve at half-maximal effect; nearly all actives have a fitted effect of over 80% in size
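48 h compound treatment of MCF7-BRCA1-FFLuc cells (phenol-red free MEM, 37 °C), then 15 min with luciferase substrate and luminescence imaging.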
D3 antag – antagonists of human D3 dopamine receptor; max response, negative = inhibition, %; D3R cells, DiscoveRx beta-arrestin luminescence, antagonist mode; hits give low values; actives 2.5% (n = 360,000); AID 652054; P35462; in the data active = max response below about -50%; inconclusive = no clear call, values can overlap the other calls; also: % is scaled to controls: 0 for no effect and ±100 for the full control effect
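Cells expressing the human receptor were seeded at 1500 cells/well, incubated overnight at 37 degrees C in 5% CO2, then exposed to library compounds with dopamine controls for 90 minutes at 37 degrees C before luminescent detection.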
B2AR arrestin – agonists driving beta-arrestin recruitment to human beta2-adrenergic receptor. P07550. beta-arrestin recruitment to beta2AR, cell-based reporter. Potency, µM (doses to about 46.1 µM), for inactives: at the top dose activation, usual class: activators. actives 0.02% (n = 330,000);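 also: potency is read from the fitted curve at half-maximal effect; 0% = DMSO controls and full agonism = EC100 isoproterenol or metaproterenol; nearly all actives have a fitted effect of over 65% in size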
Target sequence (P07550 whole entry, looked up): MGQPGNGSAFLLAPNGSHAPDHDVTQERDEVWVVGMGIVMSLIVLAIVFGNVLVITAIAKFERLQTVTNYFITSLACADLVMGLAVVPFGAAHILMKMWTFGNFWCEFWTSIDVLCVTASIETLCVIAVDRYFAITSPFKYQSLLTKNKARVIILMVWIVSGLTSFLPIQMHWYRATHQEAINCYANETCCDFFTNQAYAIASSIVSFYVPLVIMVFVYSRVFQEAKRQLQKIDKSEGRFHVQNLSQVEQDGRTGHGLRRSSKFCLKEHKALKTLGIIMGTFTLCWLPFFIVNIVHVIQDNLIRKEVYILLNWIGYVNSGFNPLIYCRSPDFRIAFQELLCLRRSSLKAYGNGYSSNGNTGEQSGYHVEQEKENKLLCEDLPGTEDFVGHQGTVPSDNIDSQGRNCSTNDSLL
RGS4 inhibitor – human RGS4 inhibition; Transcreener GDP fluorescence polarization, RGS4-accelerated GTP hydrolysis; P49798; actives 0.039% (n = 390,000); Potency, µM (highest dose often 114 µM), without a hit: top-dose activity change, negative = inhibition, most hits filed as inhibitors; also: potency is read from the fitted curve at half-maximal effect; % is scaled to controls: 0 for no effect and ±100 for the full control effect; nearly all actives have a fitted effect of over 75% in size
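MLSMR compounds (23 nl, pin-transferred) preincubated 10 min at room temperature with a 500nM (2x) first reagent, then RGS4 at 900nM (2x) plus Transcreener GDP mix added; fluorescence polarization (620/688 nm) read before and after 90 min at 30 °C.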
PTHR1 ag – activates the human parathyroid hormone receptor PTHR1. Potency, µM (titrated, usually from 115 µM), for the others: at the highest dose activation, actives largely listed as activators. HEK293 GP2 PTHR1 cells, GloSensor cAMP luminescence, 1 h. Q03431. AID 743266. actives 0.075% (n = 410,000); also: potency is read from the fitted curve at half-maximal effect; nearly all actives have a fitted effect of over 55% in size
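HEK-293-derived GP2 cells expressing PTHR1 and a GloSensor cAMP reporter, 3,000/well, plated overnight, given luciferin plus IBMX (each 0.5 mM as added) for 1 h at 37 °C, then compound for 1 h at 37 °C. Luminescence was read after 15 min at room temperature.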
The depositor's hits bear a star; i = inactive; ? = inconclusive; . = no result given; ! = repeats disagree; [ ] = remark or other dose. Sampled rows, rich in hits. Any-hit rate of the full collection: about 3.7%. Unless noted, calls follow the shape of the dose curve; as a rule, active = well fitted curve in the direction sought with a large enough effect; inconclusive = small, poorly fitted or top-dose-only effect, or another doubt; inactive = no such curve, though single readings can be large; an effect the other way counts as inactive or inconclusive.

SMILES	D3 ag	BRCA1 expr up	D3 antag	B2AR arrestin	RGS4 inhibitor	PTHR1 ag
Cc1ccc(C(=O)CN2C(=O)c3ccccc3S2(=O)=O)cc1	16	-96%	0	-1%	4%	-37%
O=C(NC1CCCCC1)C(=S)NCCc1ccccc1	-2	11µM*	32	0%	?	-10%
COc1cccc(C(=O)NC2CC3CCCC(C2)N3Cc2ccc(C)cc2)c1 (stereo not given)	-18	-7%	-112*	0%	0%	-2%
O=C(O)CN1C(=O)C2C3CCC(C3)C2C1=O (stereo not given)	-1	19%	37	.	.	4%
CCOc1ccc(N(CC(=O)NCc2ccccc2C)S(C)(=O)=O)cc1	0	11µM*	-15	0%	22%	-83%
CC1(C(=O)NS(=O)(=O)c2ccc(Cl)cc2)CCN1C(=O)CCc1ccc(Cl)cc1Cl (stereo not given)	-15	18%	-52*	.	.	i
CCSc1ccc(-c2ccc(C)cc2)nn1	1	2.5µM*	16	0%	19%	-5%
COc1ccc(N=CC2=C(O)c3ccccc3C2=O)c(OC)c1	-4	-66%	-58*	0%	8%	i
Cn1c(=O)cc(N2CCN(C(=O)c3ccco3)CC2)[nH]c1=O	-12	3%	-113*	0%	?	-22%
Clc1ccccc1CN(Cc1ccccc1)c1ncnc2nc[nH]c12	1	-48%	-64*	0%	-23%	i
Cc1ccc(NC(=O)CN2CCN(c3ccccc3F)CC2)cc1F	-14	.	.	.	-8%	-2%
Cc1ccccc1NC(=O)Nc1nnc([C@@H]2C[C@H](O)[C@@H](CO)O2)s1	54*	24%	0	.	.	-17%
CCOc1cccc(/C=C/c2ccc3cccc(O)c3n2)c1OC	-24	-7%	-83*	?	-16%	-9%
CCc1ccc(Nc2n[n+](-c3ccccc3)c(-c3cccc(C)c3)s2)cc1	-6	-25%	-52*	-2%	-45%	i
COC(=O)c1ccc(CSc2nc3c(cnn3-c3ccc(Cl)cc3)c(=O)[nH]2)o1	14	-10%	27	0%	4%	-1%[57.5 µM]
NC(=O)CSc1ncnc2c1oc1ccccc12	-1	2%	-22	-1%	-5%	-9%
CC(C)(C)c1cc(/C=C(\C#N)C(N)=S)cc(C(C)(C)C)c1O	.	.	.	.	11µM*	.
CCn1c(N2CCN(S(=O)(=O)c3ccc(OC)cc3)CC2)nc2ccccc21	36*	-43%	-1	0%	12%	-35%
CN1CCc2c(c3ccccc3n2C)C1	-3	0%	-73*	0%	18%	i
CN1CCC(C)(C(=O)Nc2cccc(Oc3ccccc3)c2)C1 (stereo not given)	-2	8%	2	.	.	i
O=C(CCCC(=O)Nc1cccnc1)Nc1cccnc1	6	-3%	25	-1%	-3%	i
CCCS(=O)(=O)N1CCC(n2c(C)nc3cccnc32)CC1	-5	.	.	.	5%	i
CCNC(=O)N1CCN(CCCC(c2ccc(F)cc2)c2ccc(F)cc2)CC1	-88	-33%	-114*	0%	-17%[56.9 µM]	-31%
COc1cc(OC)c2c(=O)cc(-c3cccnc3)oc2c1	-1	0%	-12	0%	13%	-9%
CCc1nnc(NC(=O)c2nc(S(=O)(=O)Cc3cccc(C)c3)ncc2Cl)s1	-24	-40%	-70*	0%	?	-19%
Brc1ccccc1OCCCOc1cccc2cccnc12	2	8.9µM*	-5	0%	0%	-35%
CS(=O)(=O)c1ccc([C@@H](O)[C@@H](CO)NC(=O)C(Cl)Cl)cc1	-25	13%	-51*	0%	26%	4%
COC(=O)CC1Oc2ccc(F)cc2-n2cc(-c3ccc(Cl)cc3)nc21 (stereo not given)	-16	3%	.	.	-16%	-10%
COc1ccc(C(=O)c2ccc(OC)cc2O)c(O)c1	0	10µM*	1	0%	14%	i
